Screens from PubChem BioAssay.
GLP1R cytotox: cytotoxicity in counter-screen for GLP-1R inverse agonists; AID 624418; hit rate 0.13% among 410,000; HEK293 cAMP-luciferase reporter cells, luminescence, 24 h; Potency, µM (series often up to 38.3 µM), for inactives: at the highest dose activity change, negative = inhibition, most hits filed as inhibitors;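 note: loss of luciferase light is scored as toxicity; potency is the fitted concentration of half-maximal effect; % is set by controls: 0 for no effect and ±100 for the full control effect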
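Luminescence readout: signal drop marks cytotoxicity. Plated cells grew 12 h at 37 °C, 5% CO2, received 23 nL compound for 24 h, then got luciferase reagent, read after 12 min at RT.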
TRHR PAM: allosteric enhancers of human TRH receptor; hit rate 0.66% among 360,000; P34981; enhancement, % at 2 µM; TRHR cells, fluo-8 calcium fluorescence, EC20 TRH enhancement; in the data active = enhancement above about 30%; note: 0% is about no effect
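TRHR-expressing cells loaded with fluo-8 calcium dye were read kinetically (ex 480/em 530) during compound addition, then stimulated with an EC20 of TRH (10 nM final). Enhancement of the Gq-mediated intracellular calcium response was scored.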
GLP-1R agonist: agonists of human GLP-1 receptor | P43220 | Potency, µM (top dose mostly 45.6 µM), for the others: top-dose activation, usual class: activators | hit rate 0.007% among 380,000 | HEK293 GLP-1R CRE-luciferase, luminescence, 4-6 h; cells express a hypersensitive GLP-1R form; note: potency is the fitted concentration of half-maximal effect; % of control where 0% means no effect
Target sequence (P43220 whole entry, looked up): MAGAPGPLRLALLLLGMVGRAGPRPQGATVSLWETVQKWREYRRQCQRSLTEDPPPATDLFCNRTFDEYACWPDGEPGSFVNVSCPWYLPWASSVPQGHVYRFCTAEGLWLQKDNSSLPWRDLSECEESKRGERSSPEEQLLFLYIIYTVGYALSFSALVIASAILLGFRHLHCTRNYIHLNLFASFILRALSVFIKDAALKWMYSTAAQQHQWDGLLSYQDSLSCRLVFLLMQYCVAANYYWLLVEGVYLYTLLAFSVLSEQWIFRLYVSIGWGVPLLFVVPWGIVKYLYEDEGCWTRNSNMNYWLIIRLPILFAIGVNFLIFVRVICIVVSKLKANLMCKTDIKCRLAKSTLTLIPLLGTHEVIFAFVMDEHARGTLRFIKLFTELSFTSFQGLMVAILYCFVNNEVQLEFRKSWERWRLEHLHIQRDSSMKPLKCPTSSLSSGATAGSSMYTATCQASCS
PTHR1 agonist: activates the human parathyroid hormone receptor PTHR1; Q03431; HEK293 GP2 PTHR1 cells, GloSensor cAMP luminescence, 1 h; Potency, µM (highest dose often 115 µM), for inactives: at the highest dose activation, hits mostly activators; hit rate 0.075% among 410,000; note: potency is the fitted concentration of half-maximal effect; nearly all actives have a fitted effect of over 55% in size
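HEK-293-derived GP2 cells expressing PTHR1 and a GloSensor cAMP reporter, 3,000/well, plated overnight, given luciferin plus IBMX (each 0.5 mM as added) for 1 h at 37 °C, then compound for 1 h at 37 °C. Luminescence was read after 15 min at room temperature.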
TRHR ag: agonists of human TRH receptor. P34981. AID 493084. hit rate 0.18% among 360,000. activation, % at 2 µM. TRHR cells, calcium flux fluo-8, FDSS agonist mode; in the data active = activation above about 30%; note: 0% is about no effect
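Read-out: compound-evoked intracellular calcium rise in TRHR cells, fluo-8 dye, kinetic FDSS fluorescence at 1 s/cycle following a 10-cycle baseline. Cells cultured overnight before dye loading (30 min–1.5 h, RT).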
GLP-1R inv ag: acts as inverse agonist at human GLP-1 receptor; P43220; HEK293 GLP-1R CRE-luciferase, luminescence, 24 h; GLP-1R form is constitutively active; Potency, µM (highest dose often 38.3 µM), inactives show top-dose activity change, negative = inhibition, hits mostly inhibitors; hit rate 1.6% among 410,000; note: potency is the fitted concentration of half-maximal effect; % is set by controls: 0 for no effect and ±100 for the full control effect; nearly all actives have a fitted effect of over 55% in size
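Luminescence readout: a drop in cAMP-driven luciferase signal flags inverse agonism at a constitutively active GLP-1R stably expressed in HEK293. Compound exposure lasted 24 hr at 37 deg C, 5% CO2.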
Active calls of the source: *; i = inactive; ? = inconclusive; nt = not tested or not shown; [ ] = dose if it differs, or a comment. Sampled rows, rich in hits. Any-hit rate of the full collection: about 2.4%. Unless noted, calls come from the whole dose curve; as a rule, active = well fitted curve in the direction sought with a large enough effect; inconclusive = small, poorly fitted or top-dose-only effect, or another doubt; inactive = no such curve, though single readings can be large; an effect the other way counts as inactive or inconclusive.

SMILES | GLP1R cytotox | TRHR PAM | GLP-1R agonist | PTHR1 agonist | TRHR ag | GLP-1R inv ag
O=C(Nc1cccc(C(F)(F)F)c1)c1cccnc1N1CCCC1 | 10% | -1 | 16% | i | 0 | 11µM*
CCOC(=O)c1ccc(Oc2nc(NC(C)(C)C)nc(N(C)C)n2)cc1 | -19% | 0 | 3% | -24%[57.5 µM] | -2 | 7.9µM*
COc1cccc(C2c3[nH]c4ccccc4c3CCN2Cc2cccn2-c2ncccn2)c1 (configuration not stated) | 3% | -4 | -4% | -33% | 1 | ?
COc1ccc(-c2cn3nc(N4CCCC(C(=O)NCc5ccccc5C)C4)sc3n2)cc1 (configuration not stated) | -11% | 1 | nt | -23% | 0 | -10%
CCn1c(=O)c2c(nc3n2CCS3)n(C)c1=O | 7% | -1 | -7% | -5% | 0 | 10%
CCC(=O)N1CCc2cc(S(=O)(=O)CCC(=O)Nc3ccc(C(C)=O)cc3)ccc21 | 4% | 1 | 10% | -12% | 0 | 11%
Cc1ccc(CC(C)(O)CC(C)(O)Cc2ccc(C)cc2)cc1 (configuration not stated) | 1% | nt | 6% | -18% | nt | 10µM*
COC(=O)c1ccc(C2c3[nH]c4ccccc4c3C[C@H]3C(=O)N(C4CCN(Cc5ccccc5)CC4)CC(=O)N23)cc1 (some centres not stated) | -13% | 12 | -1% | ? | -1 | 10µM*
O=C(O)c1ccc2c(c1)C(=O)N([C@H](Cc1ccc(O)c(O)c1)C(=O)O)C2=O | nt | 4 | nt | nt | 0 | nt
CNCc1cc(Cl)cc(OC)c1OC(C)C | -5% | 5 | -8% | ? | 0 | ?
CCOC(=O)CC1=C(C#N)C(c2cccnc2)C(C(=O)OCC)=C(N)O1 (configuration not stated) | 3% | 1 | -4% | i | 0 | -5%
CC(=O)N1CCN(c2ncnc3sc(-c4ccccc4)cc23)CC1 | -17% | 40* | 9% | -8% | 0 | 38%
CN(C)c1ccc(C(CNC(=O)COc2ccc(Cl)cc2)N2CCCC2)cc1 (configuration not stated) | -22% | 6 | 13% | i | 1 | 11µM*
COC(=O)C(Nc1ccccc1Cl)(c1cc(C)c(O)c(C)c1)C(F)(F)F (configuration not stated) | ? | -2 | -24% | -25%[57.5 µM] | -1 | 4.5µM*
CCC(C)NCCCOc1ccc(Cl)cc1C(C)(C)C (configuration not stated) | 63% | -1 | -13% | -16% | 0 | -10%
CCC(C)(C)NC(=O)CSc1nc(Cc2ccccc2)nc2ccccc12 | -23% | 0 | -2% | -79% | 0 | 4.5µM*
CN(CCCNC(=O)C1CCC(CNS(=O)(=O)c2ccccc2)CC1)Cc1ccccc1 (configuration not stated) | -1% | 2 | 9% | i | 0 | 3.5µM*
C=CCn1c(=O)[nH]c2nc3cc(N=CN(C)C)c(C)cc3nc2c1=O | 68% | -2 | 3% | i | 43* | 22%
CCCCc1cc(=O)oc2cc(OCC(=O)N(CC)CC)ccc12 | 4% | 0 | 11% | i | -2 | 3%
Cc1ccc(/C=C/C(=O)N2CC(C)CC(C)C2)o1 (configuration not stated) | ? | -6 | -27% | -94%[57.5 µM] | -1 | 10µM*
COc1ccc(-c2cc(-n3c(C(F)(F)F)nc4ccccc43)n(CCC#N)n2)cc1 | -4% | 25 | 0% | i | 0 | 10µM*
OCCN(CCO)c1ccc(C(c2ccccc2Cl)c2ccc(N(CCO)CCO)cc2Cl)c(Cl)c1 | ? | 1 | -5% | -10% | 0 | 5µM*
CCSc1nc2ccccc2c(OCc2ccc(Cl)cc2)c1C(=O)OC | 4% | 0 | nt | i | 2 | 22µM*
COc1ccc(Cl)cc1S(=O)(=O)n1nnc2ccccc21 | 10% | 8 | 12% | -19%[57.5 µM] | 0 | 1%
Cc1ccc(NC(=O)CSc2nccn2Cc2ccco2)cc1Cl | -10% | 35* | nt | -24% | -1 | -11%
SMILES | GLP1R cytotox | TRHR PAM | GLP-1R agonist | PTHR1 agonist | TRHR ag | GLP-1R inv ag
Cc1ccc(-c2noc(CN(C(=O)CCCCCN3C(=O)c4ccccc4C3=O)C(C)C)n2)cc1 | -7% | 3 | 3% | -74%[57.5 µM] | 2 | 6.3µM*
Cc1cc2nc(/C=C/c3nc4cc(C)c(C)cc4[nH]3)[nH]c2cc1C | 131% | 21 | 0% | 8% | -1 | 9%
CCC(Oc1ccccc1)C(=O)NC1CCSC1=O (configuration not stated) | 17% | 0 | 4% | -6% | 0 | 3%
O=C(Nc1ccc(F)cc1)c1ccccc1Oc1ccc(C(F)(F)F)cc1[N+](=O)[O-] | ? | 4 | -12% | -35% | 1 | 10µM*
Cn1c(SCCOc2ccc(F)cc2)nnc1-c1ccncc1 | 1% | 1 | -1% | -4% | 0 | 11%
O=C(Nc1c(-c2ccccc2)nc2ccccn12)c1ccccc1 | 5% | -5 | -3% | -14% | 0 | -2%
CNC(=O)C12CC3CC(C1)CC(c1ccc(C)cc1)(C3)C2 | 0% | -1 | 16% | i | 0 | -25%
Cc1cc(OCC(=O)N2CCC(c3nc4ccccc4s3)CC2)ccc1Cl | 4% | 3 | nt | -28% | 1 | ?
CC(C)Oc1ccccc1C1Nc2ccccc2C(=O)N1c1ccc2c(c1)OCCO2 (configuration not stated) | 23% | -5 | -9% | -18%[57.5 µM] | 0 | 10µM*
COc1cc2ccccc2cc1C(=O)N1CCc2ccccc21 | ? | 5 | 2% | -27% | 0 | 7.9µM*
CC12CCC(=O)N1C(C(=O)O)Cc1c2[nH]c2ccccc12 (configuration not stated) | -4% | -1 | -5% | -16%[57.5 µM] | 0 | -5%
N#CC(C#N)=C1C=CC=CN1/C(=C\c1ccccc1Cl)C(=O)c1ccccc1 | 18% | -11 | 0% | -36% | 2 | ?
COc1ccc(-c2csc3ncnc(Oc4cccc5ccc(C)nc45)c23)cc1 | -5% | -2 | -2% | -16% | 0 | 10µM*
C=CCNC(=O)c1sc(-c2ccccc2)nc1C | 7% | 39* | 17% | -12% | 0 | 1%
COc1ccccc1NS(=O)(=O)c1cccc(C(=O)NCC(c2ccccc2OC)N2CCCC2)c1 (configuration not stated) | 11% | -4 | 5% | -18% | 0 | ?
Cc1cc(NC(=O)CSc2nnc(-c3cccc(Cl)c3)o2)no1 | ? | 0 | -12% | -33% | 0 | -25%
COc1cccc(/C=N/Nc2nnc(C)n2N)c1O | ? | -2 | 2% | i | 0 | 10µM*
N#CC(c1cccc(Cl)c1)c1ccc2c(C(F)(F)F)cc(C(F)(F)F)nc2n1 (configuration not stated) | -27% | -9 | -24% | -12% | 0 | 3.2µM*
